High-throughput results as filed in PubChem.
Most compounds without a hit are left out; they make up all but 0.5% or so of the library.
C1s block = human complement C1s inhibition; 62,000 tested, 0.16% active; AID 538; P09871; purified C1s, fluorogenic AMC substrate, pooled mixtures; mean inhibition % of two 10-compound mixtures (hits give high values), % at 5 µM (by protocol);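 active = inhibition above 20% in each of the two 10-compound mixture wells holding the compound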;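 note: 0% = enzyme wells lacking compound mixture and 100% = no-enzyme blank wells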
FXIIa inh mix = factor XIIa (human) inhibition, mixture screen | P00748 | purified FXIIa, fluorogenic substrate, pooled mixtures | inhibition, % at 5 µM | 62,000 tested, 0.2% active;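 note: 0% = enzyme without compound and 100% = no enzyme blank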
FXIa inh mix = factor XIa (human) inhibition, mixture screen; P03951; purified FXIa, fluorogenic substrate, pooled mixtures; inhibition, % at 5 µM; 62,000 tested, 0.19% active;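 note: each value is inhibition by a whole ten-compound pool holding the compound; 0% = enzyme with no mixture and 100% = wells lacking enzyme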
Target sequence (P03951 19-387 limits assumed): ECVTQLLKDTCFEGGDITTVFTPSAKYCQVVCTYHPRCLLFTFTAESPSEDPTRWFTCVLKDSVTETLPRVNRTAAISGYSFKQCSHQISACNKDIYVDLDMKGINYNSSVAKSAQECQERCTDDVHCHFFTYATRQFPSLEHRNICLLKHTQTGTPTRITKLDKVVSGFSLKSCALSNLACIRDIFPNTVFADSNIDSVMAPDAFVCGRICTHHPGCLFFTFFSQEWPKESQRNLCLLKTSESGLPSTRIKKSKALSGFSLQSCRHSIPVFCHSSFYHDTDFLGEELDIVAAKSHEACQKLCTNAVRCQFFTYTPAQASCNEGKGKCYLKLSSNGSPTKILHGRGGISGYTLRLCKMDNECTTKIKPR
Target sequence (P03951 388-625 limits assumed): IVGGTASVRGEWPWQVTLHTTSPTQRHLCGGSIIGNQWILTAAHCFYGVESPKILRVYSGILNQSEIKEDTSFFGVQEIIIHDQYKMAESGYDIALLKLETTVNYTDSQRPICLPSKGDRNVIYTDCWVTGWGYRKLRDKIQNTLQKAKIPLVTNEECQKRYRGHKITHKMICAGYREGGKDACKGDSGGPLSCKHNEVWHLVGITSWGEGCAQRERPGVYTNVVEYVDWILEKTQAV
CatG inh = inhibitors of human cathepsin G; purified enzyme, AMC-tetrapeptide fluorescence, pooled mixtures; P08311; 62,000 tested, 0.2% active; inhibition, % at 5 µM (by protocol);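 active = inhibition above 20% in each of the two mixture wells holding the compound; inactive = inhibition of 20% or less in either well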;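 note: 0% = enzyme control without mixture and 100% = blank lacking enzyme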
* = called active by the depositor. Cut-off read from the data, not from the text of the source, unless noted: active = inhibition above about 20% (passing the limit was not always enough); inactive = the rest.

Screening CC1(C)Oc2ccc3ccc(=O)oc3c2C(N2CCCCC2)C1O (stereo unspecified) returned C1s block 11, FXIIa inh mix 20*, FXIa inh mix 4 and CatG inh 12.
`Cc1csc(NC(=O)c2ccco2)n1` gave C1s block 22*, FXIIa inh mix -20, FXIa inh mix 9 and CatG inh 13.
`COc1ccc(NC(=O)C2CCN(S(=O)(=O)c3ccc(C)cc3)CC2)cc1OC` gave C1s block -21, FXIIa inh mix -15, FXIa inh mix 5 and CatG inh -9.
Screening CCOC(=O)Cc1csc(SCn2nnc3ccccc3c2=O)n1 returned C1s block 9, FXIIa inh mix -20, FXIa inh mix 5 and CatG inh 11.
Screening COc1ccc(-c2nnn(CC(=O)c3ccc4c(c3)OCCO4)n2)cc1OC returned C1s block 2, FXIIa inh mix 3, FXIa inh mix 20* and CatG inh 9.
O=C(O)C1CCC(=O)N1Cc1ccccc1Cl (stereo unspecified) was read as C1s block -10, FXIIa inh mix 4, FXIa inh mix 5 and CatG inh -4.
CCn1c(Oc2ccc(Oc3ncc(Cl)cc3Cl)cc2)nc2c1c(=O)n(C)c(=O)n2C was read as C1s block 7, FXIIa inh mix 0, FXIa inh mix 8 and CatG inh 13.
COc1ccc(CC(=O)OCc2cc3ccccc3[nH]c2=O)cc1 was read as C1s block 67*, FXIIa inh mix 13, FXIa inh mix -3 and CatG inh -9.
COc1ccccc1-c1cc(C(=O)NCc2ccccc2)no1 was read as C1s block -22, FXIIa inh mix -4, FXIa inh mix 11 and CatG inh 51*.
Cc1c(=O)n(OCc2ccccc2)c2ccccc2[n+]1[O-] was read as C1s block 6, FXIIa inh mix 3, FXIa inh mix 6 and CatG inh 10.
For O=C(Oc1ccc(Cl)cc1N1C(=O)CCC1=O)c1ccco1 the results were C1s block 26*, FXIIa inh mix 3, FXIa inh mix 14 and CatG inh 20.
For O=C(Nc1ccc(S(=O)(=O)N2CCCCCC2)cc1)C1CCCO1 (stereo unspecified) the results were C1s block 17, FXIIa inh mix 2, FXIa inh mix 6 and CatG inh 11.
`CCS(=O)(=O)N1Cc2ccccc2CC1C(=O)N1CCN(c2cccc(C)c2C)CC1` (stereo unspecified) gave C1s block -8, FXIIa inh mix 5, FXIa inh mix -3 and CatG inh -3.
CCOC(=O)N1CCC(NC(=O)C2CCCN(Cc3nc(-c4cccc(Cl)c4)oc3C)C2)CC1 (stereo unspecified) was read as C1s block -10, FXIIa inh mix 1, FXIa inh mix 21* and CatG inh 4.
`COc1ccc(C(=O)n2nc(-c3ccccc3)nc2N)cc1OC` gave C1s block -7, FXIIa inh mix 8, FXIa inh mix 13 and CatG inh 44*.
Screening Cc1cc(C)n(CCc2nc3c4ccccc4nc(SCc4ccc(C#N)cc4)n3n2)n1 returned C1s block 11, FXIIa inh mix 26*, FXIa inh mix 6 and CatG inh 7.
Screening CC1(C)CC2(CC(C)(C)NC(=O)N2)NC(=O)N1 returned C1s block 4, FXIIa inh mix -25, FXIa inh mix 4 and CatG inh 26.
`CCCCOC(=O)CCn1[nH]c(=O)c2ccccc2c1=O` gave C1s block 15, FXIIa inh mix 0, FXIa inh mix 6 and CatG inh 13.
Screening COc1ccccc1NC(=O)CSc1nnc(-c2ccccn2)n1Cc1ccco1 returned C1s block 28, FXIIa inh mix 3, FXIa inh mix 50* and CatG inh 31*.
`Cc1cccc2cc(CN(Cc3nnnn3Cc3ccco3)C3CCCC3)c3nnnn3c12` gave C1s block -6, FXIIa inh mix 13, FXIa inh mix 0 and CatG inh -8.
For CC1CCCC(C)N1c1nnc(N)s1 (stereo unspecified) the results were C1s block -37, FXIIa inh mix 6, FXIa inh mix 3 and CatG inh -9.
CCOc1ccc(S(=O)(=O)N(CC(=O)O)c2ccc(C)cc2)cc1 was read as C1s block 3, FXIIa inh mix 48*, FXIa inh mix -1 and CatG inh 3.
For CCN1CC=C2C(C#N)=C(N)C(C#N)(C#N)C(c3cc(Cl)ccc3Cl)C2C1 (stereo unspecified) the results were C1s block -4, FXIIa inh mix -5, FXIa inh mix -2 and CatG inh 6.
For Cc1cc(C)cc(N2CCCn3c2nc2c3c(=O)n(CCN3CCOCC3)c(=O)n2C)c1 the results were C1s block 0, FXIIa inh mix 13, FXIa inh mix 23* and CatG inh 5.
`CC(=O)Nc1cccc(NC(=O)Nc2ccc(C(C)=O)cc2)c1` gave C1s block -5, FXIIa inh mix 24, FXIa inh mix 25* and CatG inh 25.
`Cc1cc(-c2ccccc2C(=O)NCc2ccccc2)on1` gave C1s block 16, FXIIa inh mix 5, FXIa inh mix 27* and CatG inh 59.
Screening CCCN(c1ccc(C(C)C)cc1)S(=O)(=O)c1c(C)noc1C returned C1s block -1, FXIIa inh mix 35*, FXIa inh mix 8 and CatG inh -1.
For CCOC(=O)N1CCC(N2C(=O)c3cc(C(=O)NC4CCCCC4)ccc3C2O)CC1 (stereo unspecified) the results were C1s block -4, FXIIa inh mix 3, FXIa inh mix 25* and CatG inh -2.
For O=C(CN(Cc1ccccc1F)S(=O)(=O)c1ccc(Cl)cc1)NCCCO the results were C1s block 4, FXIIa inh mix -1, FXIa inh mix 0 and CatG inh 1.
C=CCNC(=O)c1ccc(Cl)cc1Cl was read as C1s block 14, FXIIa inh mix -21, FXIa inh mix 25* and CatG inh 14.
For CC(C)CCOP(=O)(c1ccc(N(C)C)cc1)C(O)c1ccccn1 (stereo unspecified) the results were C1s block -1, FXIIa inh mix 5, FXIa inh mix -1 and CatG inh 7.
`O=C1C(=O)N(CCCN2CCOCC2)C(c2ccccn2)/C1=C(\O)c1ccc2c(c1)OCCO2` (stereo unspecified) gave C1s block 11, FXIIa inh mix -21, FXIa inh mix 7 and CatG inh 10.
CCNC(=O)CN(CCc1ccccc1)S(C)(=O)=O was read as C1s block -17, FXIIa inh mix 7, FXIa inh mix 5 and CatG inh 8.
For Cc1ccccc1N1C(=O)N(c2cccc(C(F)(F)F)c2)C2CS(=O)(=O)CC21 (stereo unspecified) the results were C1s block -13, FXIIa inh mix 9, FXIa inh mix -1 and CatG inh 2.
`C=CCn1c(SCn2nnc3ccccc3c2=O)nnc1C1CCCCC1` gave C1s block -4, FXIIa inh mix -14, FXIa inh mix 1 and CatG inh 1.
`COC(=O)C1=C(C)N(C)C(C)=C(C(=O)OC)C1c1ccccc1C` gave C1s block 10, FXIIa inh mix 3, FXIa inh mix 24* and CatG inh 9.
`CCOC(=O)c1cc(NC(=O)Nc2ccc(OC)c(OC)c2)c(C)nc1C` gave C1s block 1, FXIIa inh mix 9, FXIa inh mix 29* and CatG inh -2.
